# Screening results: PubChem BioAssay, National Center for Advancing Translational Sciences (NCATS)
# LDHA block – blocks human lactate dehydrogenase A; purified LDHA, NADH/diaphorase-resazurin fluorescence; hits give low values; activity change, % (values are at about 110 or 230 µM); 0.15% of 480,000 active; in the data active = activity change below about -30%; inconclusive = mostly about -25% to -30%;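 note: plate controls were DMSO wells for no effect and wells without enzyme for full effect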
#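 Human LDH5 at 2 nM final in Tris HCl pH 7.4 with 0.06 mM NADH and 0.2 mM pyruvate, reacted 5 minutes at room temperature. Remaining NADH coupled via diaphorase/resazurin; resorufin fluorescence read at 0 and 20 minutes, normalized to enzyme-free and DMSO wells.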
# pAkt inh – inhibitors of Akt phosphorylation. 0.32% of 360,000 active. activity change, % for hits at 50 µM. Neuro2A IGF-stimulated pAkt S473 HTRF, 20 min; hits give low values; in the data active = activity change below about -80%; inconclusive = mostly about -51% to -80%; note: % is set by controls: 0 for no effect and ±100 for the full control effect
#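 Neuro2A cells in DMEM with 0.5% FBS, overnight at 37 deg C, given compound at single 50 µM final, then IGF (6 nM final) for 20 min at 37 deg C. Lysed; phospho-Akt Ser473 by HTRF after 24 h, 665/615 ratio.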
# RGS4 inhibitor – blocks human RGS4-accelerated GTP hydrolysis; P49798; Transcreener GDP fluorescence polarization, RGS4-accelerated GTP hydrolysis; Potency, µM (top dose mostly 114 µM), for inactives: at the highest dose activity change, negative = inhibition, most hits filed as inhibitors; 0.039% of 390,000 active; AID 504845; active = well fitted inhibition curve with a large enough effect; inconclusive = small, poorly fitted or top-dose-only effect; inactive = no such curve, though single readings can be large or run the other way; note: potency is the fitted concentration of half-maximal effect; % is set by controls: 0 for no effect and ±100 for the full control effect; nearly all actives have a fitted effect of over 75% in size
# Target sequence (P49798 whole entry, looked up): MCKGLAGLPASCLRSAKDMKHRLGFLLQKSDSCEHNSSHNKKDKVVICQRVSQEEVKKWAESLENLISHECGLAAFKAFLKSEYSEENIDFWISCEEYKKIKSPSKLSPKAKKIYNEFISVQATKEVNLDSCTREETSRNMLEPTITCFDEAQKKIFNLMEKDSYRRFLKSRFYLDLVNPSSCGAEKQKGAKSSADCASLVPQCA
#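 MLSMR compounds (23 nl, pin-transferred) preincubated 10 min at room temperature with a 500nM (2x) first reagent, then RGS4 at 900nM (2x) plus Transcreener GDP mix added; fluorescence polarization (620/688 nm) read before and after 90 min at 30 °C.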
# DRD3 antagonist – blocks the human D3 dopamine receptor | P35462 | D3R cells, DiscoveRx beta-arrestin luminescence, antagonist mode; hits give low values | max response, negative = inhibition, % | 2.5% of 360,000 active | AID 652054; in the data active = max response below about -50%; inconclusive = no clear call, values can overlap the other calls; note: % is set by controls: 0 for no effect and ±100 for the full control effect
#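 Cells expressing the human receptor were seeded at 1500 cells/well, incubated overnight at 37 degrees C in 5% CO2, then exposed to library compounds with dopamine controls for 90 minutes at 37 degrees C before luminescent detection.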
# PI4K2A inh – inhibitors of human PI4K2A | Q9BTU6 | purified PI4K2A, ADP-Glo luminescence, 1 h; hits give low values | activity change, negative = inhibition, % at 76.9 µM | 0.13% of 420,000 active | AID 1346378; in the data active = activity change below about -50%; inconclusive = mostly about -30% to -49%;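 note: -100% = wells without enzyme as full effect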
# Target sequence (Q9BTU6 whole entry, looked up): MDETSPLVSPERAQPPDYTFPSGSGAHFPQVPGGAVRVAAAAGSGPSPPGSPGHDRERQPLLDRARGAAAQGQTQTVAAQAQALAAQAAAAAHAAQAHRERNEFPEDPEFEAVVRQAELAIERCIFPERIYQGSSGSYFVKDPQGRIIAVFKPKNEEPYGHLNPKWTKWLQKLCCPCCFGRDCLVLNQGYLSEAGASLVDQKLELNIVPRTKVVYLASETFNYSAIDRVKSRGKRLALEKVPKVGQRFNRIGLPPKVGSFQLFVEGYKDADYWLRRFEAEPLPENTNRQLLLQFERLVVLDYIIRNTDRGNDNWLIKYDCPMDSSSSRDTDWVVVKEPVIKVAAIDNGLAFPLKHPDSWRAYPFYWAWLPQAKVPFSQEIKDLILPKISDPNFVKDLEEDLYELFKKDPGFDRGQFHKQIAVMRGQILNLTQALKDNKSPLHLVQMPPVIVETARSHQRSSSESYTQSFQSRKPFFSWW
#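 ADP-Glo luminescence measured ADP generated by PI4K2A enzyme (4 ug/mL before mixing) with 1.2 mM PI substrate (pre-mix) and 300 microM ATP (pre-mix). Tris pH7.5 buffer with MgCl2, Triton X-100; 1 h reaction at ambient temperature.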
# D3 ag – activates the human D3 dopamine receptor; P35462; D3R DiscoveRx beta-arrestin cells, luminescence, 90 min; max activation, %; 0.58% of 410,000 active; AID 652048; in the data active = max activation above about 30%; note: 0% is about no effect
#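 Cells at 1500/well, incubated overnight, then treated with pinned compounds (dopamine as control) for 90 min at 37 degrees C. DiscoveRx reagent added for 30 - 60 minutes at room temperature; luminescence read.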
# * = called active by the depositor; i = inactive; ? = inconclusive; · = not tested or not shown; ! = a repeat was not active; [ ] = another dose, or the depositor's remark. The list is not random: actives were taken first. Their share in the collection is about 2.8%.
SMILES,LDHA block,pAkt inh,RGS4 inhibitor,DRD3 antagonist,PI4K2A inh,D3 ag
N#C/C(=C/c1cc(Br)cc(Br)c1O)c1nc2ccccc2[nH]1,24,·,·,·,·,·
CC1CN(CCCCOc2ccc3ccccc3c2)CC(C)O1 (configuration not stated),-16,i,9%,?,-8,-21
CCN(CC)S(=O)(=O)c1cccc(S(=O)(=O)c2cccc(S(=O)(=O)N(CC)CC)c2)c1,-9,i,31%,12,5,36*
COc1ccc(C#Cc2ccc3c(c2)c(=O)c2ccccc2n3C)cc1,-2,i,-5%,47,-3,1
O=C(Nc1ccc(-c2noc(/C=C/c3ccccc3)n2)cc1)c1ccc(Br)o1,-3,·,·,·,·,·
OCCC1CN(Cc2ccc3nonc3c2)CCN1Cc1ccsc1 (configuration not stated),-9,i,20%,-52*,3,-15
CC1CCN(S(=O)(=O)c2ccc3c(c2)C(=NO)c2cc(S(=O)(=O)N4CCC(C)CC4)ccc2-3)CC1,-6,i,10%,8,12,55*
Cc1ccc(NC(=O)C2=C(c3ccccc3)S(=O)(=O)CCS2(=O)=O)cc1,0,i,?,-71*,?,-22
Clc1ccc2c(c1)C(c1ccccc1Cl)=Nc1ccc(Cl)cc1C(c1ccccc1Cl)=N2,-3,·,·,·,·,·
COc1ccc(CCNC(=S)NC2CCN(Cc3ccccc3)CC2)cc1,-2,i,-26%,-83*,-4,-20
CCCCNc1c(-c2ccc(OC)c(SC(C)CC)c2)nc2cc(C)ccn12 (configuration not stated),2,i,-5%,4,-1,63*
Cc1ccc(C(O)CN2C3=NCCCN3c3ccccc32)cc1 (configuration not stated),-11,i,-7%,11,-1,-6
CCOC(=O)CNC(=O)CSc1nc(-c2ccc(OC)cc2)ns1,-12,i,-27%,-9,2,2
O=C(COc1ncnc2ccccc12)N1CCN(c2ccccc2)CC1,-8,i,8%,10,-4,-3
CC1CC(C)CN(S(=O)(=O)c2ccc3c(c2)CC(C)N3C(=O)C2CCC2)C1 (configuration not stated),-20,i,11%,-6,6,0
c1ccc2[nH]c(-c3ccc4c(c3)CCCC4)cc2c1,8,·,·,·,·,·
O=C1COc2ccc(C(=O)COC(=O)c3ccccc3[N+](=O)[O-])cc2N1,3,i,-10%,5,-2,3
CCOc1ccc(OCC(=O)NCCS(=O)(=O)N2CCN(c3ccc(F)cc3)CC2)cc1,-3,i,-12%,17,10,38*!
O=C(N[C@H](CO)Cc1ccccc1)c1nc(-c2cccc3[nH]ccc23)no1,7,·,·,·,·,·
COc1ccc(OC)c2sc(N3CCN(C(C)=O)CC3)nc12,4,·,·,·,·,·
COc1ccc(N2CCN(CC(=O)Nc3nc4c(s3)CC(C)CC4)CC2)cc1 (configuration not stated),-2,-120%*,-28%,13,9,0
CN1CCN(c2nc(Nc3ccccc3)nc(N)c2[N+](=O)[O-])CC1,2,i,-28%,-67*,3,-39
COc1cc(NC(=O)CC2C(=O)N(c3cccc(C)c3)C(=O)N2Cc2ccco2)cc(OC)c1 (configuration not stated),-2,·,24%,·,-3,62*
Cc1ccc(C(=O)N2CCN(c3oc(C4CC4)nc3C#N)CC2)cn1,2,·,·,·,·,·
CCCCOc1ccc2ccccc2c1/C=C(/C#N)c1nc2ccccc2[nH]1,6,·,·,·,·,·
SMILES,LDHA block,pAkt inh,RGS4 inhibitor,DRD3 antagonist,PI4K2A inh,D3 ag
COc1ccc(Oc2coc3cc(OCc4ccccc4Cl)ccc3c2=O)cc1,3,·,·,·,·,·
Cc1ccc(/C=C2\NC(=S)NC2=O)cc1[N+](=O)[O-],-10,i,-35%,5,1,-4
N#CCOc1ccc(NC(=O)c2cc(=O)[nH]c3ccccc23)cc1,-2,·,·,·,·,·
COc1cccc(NC(=S)N/N=C2/CCCCc3ccccc32)c1,-7,i,-16%,-60*,2,-16
CC1Cc2ccccc2N1C(=O)CSc1nnc(CSc2ncccn2)n1C (configuration not stated),-3,-81%*,-20%,-16,3,5
COc1cc(C(=O)NC(CCSC)C(=O)Nc2ccc(N3CCOCC3)cc2)cc(OC)c1OC (configuration not stated),1,i,·,-73*,3,-4
O=C(C1CCN(S(=O)(=O)c2cnc[nH]2)CC1)N1CCn2c1nc1ccccc12,-8,·,-4%,-118*,8,-36
CCN(CC)CCn1c(NCc2cc(OC)ccc2OC)nc2ccccc21,-1,i,?,-88*,-4,-2
O=S(=O)(c1cccc(C(F)(F)F)c1)n1c(/C=C/c2ccccc2)nc2ccccc21,2,·,4%,·,-61*,2
CCOc1ccc(CCN2C(=S)N([C@@H](Cc3ccc(O)cc3)CN3CCC[C@@H]3CN3C(=S)NC[C@@H]3CC(C)C)C[C@@H]2Cc2ccc(O)cc2)cc1,-17,i,·,-80*,-2,-20
CCN(CC)CCNC(=O)C(=O)Nc1cccc2[nH]ccc12,1,·,·,·,·,·
Cc1ccc(Cl)cc1NC(=O)CCN=C1NS(=O)(=O)c2ccccc21,-18,·,·,·,·,·
COc1ccc(NS(=O)(=O)c2cccc(C(=O)NCC(c3ccc(OC)cc3)N3CCCCC3)c2)cc1 (configuration not stated),-1,i,0%,-57*,0,-14
N#C/C(=C\c1ccc(Cl)cc1Cl)c1n[nH]c(Cn2cncn2)n1,-5,-90%*,-3%,14,-4,5
CCN(C(=O)c1cccs1)C1CC1,3,·,·,·,·,·
Cc1cccc(CS(=O)(=O)c2ncc(Cl)c(C(=O)Nc3nc4ccc(F)cc4s3)n2)c1,-1,·,-46%,·,-4,-17
C=CCNC(=O)c1nc(-c2ccc3cc[nH]c3c2)no1,7,·,·,·,·,·
CC[C@@H](C)[C@H](NC(=O)c1sc(-c2ccccc2F)nc1C)C(=O)O,-10,·,·,·,·,·
Cc1ccc(C(=O)NCC(=O)OCC(=O)c2ccc(C)c([N+](=O)[O-])c2)cc1,-10,i,19%,-13,-3,7
COC(=O)[C@@]1(Cc2ccc(F)cc2)[C@H]2c3cc(C(=O)N(C)C)n(CCF)c3C[C@H]2CN1C(=O)c1ccccc1,2,i,·,0,2,3
O=C(/C=C/c1ccc(F)cc1)N1CCN(Cc2ccccc2)CC1,1,i,-22%,-69*,4,-20
Cc1c(Cl)cccc1NC(=O)C1CCCc2ccccc21 (configuration not stated),1,·,·,·,·,·
C[C@@H](C(=O)Nc1ccc2ccccc2c1)[C@@H]1C[C@@]1(C)[C@@H](NC(=O)c1cnccn1)c1ccccc1,4,i,-12%,-75*,-6,-11
CNC(=S)N/N=C(/C)c1ccc(C)c([N+](=O)[O-])c1,-5,·,·,·,·,·
